Sa ugtP lethal = compounds lethal to S. aureus RN4220 ugtP deletion mutant. OD600 growth, 16 h. growth inhibition, % (test concentration not listed). 330,000 tested, 0.54% active; in the data active means growth inhibition above about 68%;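 further: plate controls were untreated wells for no effect and antibiotic for full effect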
PrP UTR inh = suppresses PrP 5' UTR mRNA reporter expression. AID 488862. 340,000 tested, 0.35% active. cell-based PrP 5' UTR mRNA reporter, plate reader. inhibition, % (test concentration not listed); in the data active means inhibition above about 52%; further: 0 = median of the neutral control wells
CCHFV vOTU inh = CCHFV vOTU protease inhibition; Pep-AMC fluorescence; inhibition, % at 11.5 µM; 370,000 tested, 0.55% active; AID 651958; in the data active means inhibition above about 30%; further: 0% = vehicle wells with enzyme and 100% = no enzyme wells
PrPC surface inh = inhibitors of human cell surface prion protein PrPC | P04156 | TR-FRET read-out | inhibition, % at 13.8 µM | 370,000 tested, 0.43% active; in the data active means inhibition above about 24%; further: 0% = median of the test wells and 100% = reference compound wells
RN4220 kill = kills Staphylococcus aureus RN4220 | S. aureus RN4220 growth, OD600, 16 h | inhibition, % (concentration not given with the values) | 330,000 tested, 0.33% active; in the data active means inhibition above about 85%;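 further: plate controls were untreated cells for no effect and reference antibiotic for full effect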
PfHsp40 rescue = restores yeast growth despite PfHsp40 toxicity | 340,000 tested, 0.68% active | growth rescue, % at 12.5 µM | AID 504582 | S. cerevisiae expressing PfHsp40, growth rescue, ATP luminescence; in the data active means growth rescue above about 28%, passing the limit was not always enough;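 further: yeast W303a lacking pdr1 and pdr3 grown in galactose medium; growth measured after three days at 30 °C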
PrPC TRFRET cf = cell surface PrPC inhibition, TR-FRET confirmation | inhibition, % at 13.8 µM | shares compounds with PrPC surface inh | cell surface PrPC level | 1,500 tested, 65% active; in the data active means inhibition above about 25%
LD9 cytotox = counter-screen for PrPc inhibitors: cytotoxicity in LD9 cells; luminescence viability; shares compounds with PrPC surface inh; 1,500 tested, 29% active; inhibition, % at 13.8 µM; AID 743201; in the data active means inhibition above about 9.5%
An asterisk follows results filed as active; x = no result given. Most compounds without a hit are left out; they make up all but 2.1% or so of the library.

SMILES | Sa ugtP lethal | PrP UTR inh | CCHFV vOTU inh | PrPC surface inh | RN4220 kill | PfHsp40 rescue | PrPC TRFRET cf | LD9 cytotox
CCN1C(=O)C2C(c3ccc(-c4ccc(C(C)=O)cc4)c(OC)c3)N3CCCC[C@@]3(C(=O)OC)C2C1=O (stereo partly drawn) | 6.1 | x | x | x | 1.5 | x | x | x
Cn1cccc1/C=N\NC(=O)Cc1ccc(Br)c2ccccc12 | x | 6.5 | -6.2 | 30.5* | x | -1.4 | 35.5* | -0.4
CC(=NNC(=O)c1ccc(COc2ccccc2)cc1)c1ccncc1 | 4.0 | x | x | x | 4.2 | x | x | x
COc1cccc(OCC(=O)Nc2ccncc2)c1 | 7.1 | -30.5 | 5.6 | -0.5 | 5.3 | -2.3 | x | x
Clc1cccc(Cc2c(-c3ccco3)nc3ccc(Br)cn23)c1 | x | x | 27.6 | 42.4* | x | x | 51.3* | -4.5
Cc1cccc(NC(=O)CSc2nc(C3CC3)nc3ccccc23)c1 | 1.5 | -2.3 | -0.5 | 29.9* | 2.1 | 2.0 | 27.6* | -6.3
CCOc1ccc(C(=O)Nc2cnn(Cc3ccc(Cl)c(Cl)c3)c2)cc1 | 1.2 | 2.1 | -5.5 | 26.6* | -3.5 | -1.3 | 23.5 | -3.6
CC(=NNC(=O)c1cc(-c2ccccc2)nc2c(Cl)cccc12)c1cccnc1 | 16.0 | x | x | x | -4.2 | x | x | x
C=C(C)C(=O)Nc1cccc(C2=NOC3(C2)C[C@@H](C(N)=O)N(C(=O)[C@H]2CCC(=O)N2)C3)c1 (stereo partly drawn) | x | -10.6 | 8.6 | 49.9* | x | -0.6 | 38.2* | -2.1
O=C(Nc1ccc([N+](=O)[O-])cc1)Nn1cnnc1 | -2.3 | -12.8 | 2.1 | 36.6* | 2.9 | -1.9 | -0.6 | 0.7
CCOc1ccc(C2c3[nH]c4ccccc4c3CCN2C(=O)Cn2cncn2)cc1 (stereo not drawn) | 1.2 | -9.9 | 3.4 | 36.6* | 0.7 | -0.3 | 33.8* | -5.9
c1ccc(-c2ccc(CNc3nc(-c4ccccn4)nnc3-c3ccccc3)cc2)cc1 | x | x | x | 28.9* | x | x | 36.7* | 27.6*
C=CCNC(=O)COC(=O)C=Cc1cccs1 | -3.6 | x | x | x | 3.6 | x | x | x
C=C1CC2(CC(c3ccccc3)OC(c3ccccc3)C2)OC1=O (stereo not drawn) | x | -23.1 | 22.7 | 49.2* | x | 6.4 | 9.1 | 69.8*
COc1ccc(S(=O)(=O)N2CCOCC2)cc1C(=O)Nc1ccc(N2CCCCCC2)cc1 | x | -15.8 | 15.0 | 30.8* | x | -0.1 | 29.5* | 6.9
Cc1ccc(NC(=O)c2cc(S(=O)(=O)N3CCCCC3)ccc2N2CCOCC2)cc1S(=O)(=O)N(C)C | -0.2 | -13.4 | -1.3 | -3.3 | 5.0 | 0.2 | x | x
COc1cc2oc3ccc(C#Cc4ccc(N)cc4)cc3c(=O)c2cc1OC | 12.9 | -19.0 | -1.1 | 25.6* | 1.3 | -1.7 | 33.3* | 10.0*
Cc1[nH]c(=O)c(C#N)c(C)c1CSc1ncccn1 | 3.0 | 1.0 | 3.4 | 28.6* | 2.5 | 0.5 | 24.8* | -3.0
O=C(Nc1cccc(Cl)c1)Nc1ccc2c(c1)OCO2 | -26.2 | -95.3 | 6.2 | 31.5* | -5.2 | 0.1 | 31.2* | -3.0
O=C1C2CCN(CC2)C1Cc1ccc2ccccc2c1O (stereo not drawn) | -0.1 | x | x | x | 2.9 | x | x | x
COc1ccc(NC(=O)c2cc(S(=O)(=O)N(C)C)ccc2N2CCCC2)cc1Cl | 2.7 | -18.6 | -10.4 | 24.4* | 3.2 | 2.3 | 20.7 | -6.0
CN1C2CCC1/C(=C\c1ccc(F)cc1)C(=O)/C2=C/c1ccc(F)cc1 | 10.8 | -20.7 | -0.5 | 6.7 | 3.5 | 2.8 | x | x
O=c1cc(Nc2cccc(Br)c2)[nH]c(=O)[nH]1 | -4.9 | -12.6 | -7.3 | 4.9 | 16.1 | 0.7 | x | x
C=CC(=O)N1C/C(=C/c2ccc(F)cc2)C(=O)/C(=C\c2ccc(F)cc2)C1 | x | 38.7 | 20.3 | 41.2* | x | -1.5 | 9.0 | 75.0*
O=C(NC(=S)NCc1ccc(Cl)cc1)c1ccco1 | -9.7 | -0.4 | -18.2 | 16.1 | -0.8 | 4.5 | x | x
SMILES | Sa ugtP lethal | PrP UTR inh | CCHFV vOTU inh | PrPC surface inh | RN4220 kill | PfHsp40 rescue | PrPC TRFRET cf | LD9 cytotox
Cc1ccc(Cl)cc1NC(=O)c1ccc(Cn2cc(Cl)cn2)cc1 | -2.8 | -2.3 | 7.2 | 26.8* | -7.6 | -0.2 | 23.7 | 3.1
Fc1ccccc1-c1csc(-c2cccnc2)n1 | 1.7 | -45.7 | -13.8 | -0.1 | 3.7 | -0.1 | x | x
CC(C)Cc1nnc(NC(=O)c2cc(S(=O)(=O)N(C)C)ccc2N2CCCC2)s1 | 5.4 | -5.4 | 8.9 | -1.2 | 3.3 | -0.4 | x | x
Cc1cc(C)c(C#N)c(Sc2nc(C)c([N+](=O)[O-])c(C)c2C#N)n1 | x | x | 8.3 | 1.1 | x | x | x | x
CC(C)c1ccc(-c2nnn(CCC#N)n2)cc1 | 0.0 | -43.1 | 1.1 | -1.9 | 3.3 | 1.1 | x | x
Cc1ccc(Cn2c(Cc3ccccc3)nc3ccccc32)cc1 | 3.0 | -13.2 | 5.5 | 76.5* | 7.7 | 22.2 | 17.6 | -3.8
OCCN(CCO)c1ccc2ccccc2c1 | -0.9 | -6.2 | -68.1 | 5.4 | 9.6 | -0.7 | x | x
Fc1ccc(NN=C2CCSc3sccc32)c(F)c1 | 5.0 | x | x | x | 6.7 | x | x | x
CC(=NOc1nc(C)cc(C)n1)c1ccc(Br)cc1 | -1.9 | x | x | x | 0.7 | x | x | x
Cc1ccc(C2C(C#N)=C(N)SC(N)=C2C#N)cc1 | 7.0 | -26.1 | 2.8 | 90.8* | 7.8 | 3.3 | 86.5* | 0.6
N#CNC(=Nc1cccc(F)c1)SCc1ccccc1F | 12.5 | -4.7 | 7.4 | 25.8* | 5.2 | 2.4 | 16.8 | 7.7
S=c1nc[nH]c2c1cnn2-c1ccccc1 | -5.2 | -12.2 | 0.6 | 36.3* | 6.5 | 13.8 | 43.2* | -1.4
O=C(c1cc(COc2ccc3ncccc3c2)on1)N1CCCCCC1 | 10.8 | -23.5 | -10.5 | 24.2 | 4.3 | -0.2 | x | x
COc1ccccc1-c1n[nH]c(=S)n1-c1ccccc1 | 13.7 | -25.0 | 6.0 | 48.4* | 8.5 | -1.4 | 61.1* | 5.9

Screens deposited in PubChem by several laboratories.
